Where “and” joins values, the source holds several entries; their conditions need not be identical. Equal values may be shown once. Hit rate of the full screen: of about 5,500 compounds, about 2,000 (36%) were called active. Not shown: some 18% with an inconclusive outcome. Cut-off read from the data, not from the text of the source: active = normalized growth mostly below about 0.91 (no sharp cut-off); inconclusive = no clear call, values can overlap the other calls; inactive = mostly above about 0.92. Some of the results follow.
Assay: chemical genetic growth profiling, strain panel (AID 1159580);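 note: tested at 20 µM; growth read once vehicle control cultures reached saturation at 30 °C; 1 = growth at the plate median or of vehicle wells; lower values mean less growth of the strain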
Conditions: growth OD

Measured: normalized growth

Cc1cc(O)c2c(c1)Cc1cccc(O)c1C2=O
active: S. cerevisiae deletion strains, locus YEL061C, strain CIN8, stronger effect = lower value 0.848 | S. cerevisiae deletion strains, locus YGR229C, strain SMI1, stronger effect = lower value 0.677 | S. cerevisiae deletion strains, locus YIL066C, strain RNR3, stronger effect = lower value 0.717 | S. cerevisiae deletion strains, locus YIR030C, strain dcg1, stronger effect = lower value 1.1 [resistant] | S. cerevisiae deletion strains, locus YJL187C, strain SWE1 (second series), stronger effect = lower value 0.742 | S. cerevisiae deletion strains, locus YKR001C, strain vps1, stronger effect = lower value 0.865 | S. cerevisiae deletion strains, locus YLR039C, strain RIC1, stronger effect = lower value 0.261 | S. cerevisiae deletion strains, locus YLR262C, strain YPT6, stronger effect = lower value 0.517 | S. cerevisiae deletion strains, locus YOL006C, strain TOP1, stronger effect = lower value 0.261 | S. cerevisiae deletion strains, locus YPL055C, strain LGE1, stronger effect = lower value 0.753 | S. cerevisiae strains, strain wild type, stronger effect = lower value 0.881
inactive: S. cerevisiae deletion strains, locus YAL013W, strain DEP1, stronger effect = lower value 0.978 | S. cerevisiae deletion strains, locus YBR021W, strain FUR4, stronger effect = lower value 1.09 | S. cerevisiae deletion strains, locus YBR229C, strain ROT2, stronger effect = lower value 1.02 | S. cerevisiae deletion strains, locus YCL029C, strain bik1, stronger effect = lower value 1.01 | S. cerevisiae deletion strains, locus YDL035C, strain GPR1, stronger effect = lower value 0.978 | S. cerevisiae deletion strains, locus YDL074C, strain BRE1, stronger effect = lower value 0.832 | S. cerevisiae deletion strains, locus YDL101C, strain DUN1, stronger effect = lower value 0.951 | S. cerevisiae deletion strains, locus YDL134C, strain PPH21, stronger effect = lower value 0.992 | S. cerevisiae deletion strains, locus YDL185W, strain tfp1, stronger effect = lower value 1 | S. cerevisiae deletion strains, locus YDL192W, strain arf1, stronger effect = lower value 1.02 | S. cerevisiae deletion strains, locus YDR101C, strain arx1, stronger effect = lower value 1.01 | S. cerevisiae deletion strains, locus YDR150W, strain NUM1, stronger effect = lower value 1.02 | S. cerevisiae deletion strains, locus YDR162C, strain NBP2, stronger effect = lower value 0.905 | S. cerevisiae deletion strains, locus YDR318W, strain mcm21, stronger effect = lower value 0.982 | S. cerevisiae deletion strains, locus YDR388W, stronger effect = lower value 0.998 | S. cerevisiae deletion strains, locus YDR502C, strain sam2, stronger effect = lower value 1 | S. cerevisiae deletion strains, locus YER110C, stronger effect = lower value 1.01 | S. cerevisiae deletion strains, locus YER155C, strain BEM2, stronger effect = lower value 1.02 | S. cerevisiae deletion strains, locus YER167W, strain BCK2, stronger effect = lower value 0.941 | S. cerevisiae deletion strains, locus YGL078C, strain dbp3, stronger effect = lower value 1.02 | S. cerevisiae deletion strains, locus YGL086W, strain mad1, stronger effect = lower value 0.979 | S. cerevisiae deletion strains, locus YGL248W, strain PDE1, stronger effect = lower value 0.958 | S. cerevisiae deletion strains, locus YGR078C, strain PAC10, stronger effect = lower value 0.979 | S. cerevisiae deletion strains, locus YGR135W, strain pre9, stronger effect = lower value 1.02 | S. cerevisiae deletion strains, locus YGR252W, strain gcn5, stronger effect = lower value 0.914 | S. cerevisiae deletion strains, locus YHR030C, strain SLT2, stronger effect = lower value 0.96 and 1.05 | S. cerevisiae deletion strains, locus YHR079C, strain IRE1 (second series), stronger effect = lower value 1.02 | S. cerevisiae deletion strains, locus YHR079C, strain IRE1, stronger effect = lower value 1.04 | S. cerevisiae deletion strains, locus YHR094C, strain hxt1, stronger effect = lower value 1.01 | S. cerevisiae deletion strains, locus YHR129C, strain ARP1, stronger effect = lower value 0.926 | S. cerevisiae deletion strains, locus YHR200W, strain rpn10, stronger effect = lower value 1.05 | S. cerevisiae deletion strains, locus YIL073C, strain SPO22, stronger effect = lower value 0.898 | S. cerevisiae deletion strains, locus YIL125W, strain kgd1, stronger effect = lower value 0.998 | S. cerevisiae deletion strains, locus YJL134W, strain LCB3, stronger effect = lower value 1.01 | S. cerevisiae deletion strains, locus YJL168C, strain set2, stronger effect = lower value 1 | S. cerevisiae deletion strains, locus YJR043C, strain POL32, stronger effect = lower value 1.01 | S. cerevisiae deletion strains, locus YJR066W, strain TOR1, stronger effect = lower value 0.938 | S. cerevisiae deletion strains, locus YJR075W, strain HOC1, stronger effect = lower value 0.971 | S. cerevisiae deletion strains, locus YKL009W, strain mrt4, stronger effect = lower value 1.05 | S. cerevisiae deletion strains, locus YKL068W, stronger effect = lower value 1.02 | S. cerevisiae deletion strains, locus YKL085W, strain MDH1 (second series), stronger effect = lower value 1.03 | S. cerevisiae deletion strains, locus YKL085W, strain MDH1, stronger effect = lower value 1.03 | S. cerevisiae deletion strains, locus YKL190W, strain CNB1, stronger effect = lower value 0.995 | S. cerevisiae deletion strains, locus YLR058C, strain SHM2, stronger effect = lower value 0.922 | S. cerevisiae deletion strains, locus YLR102C, strain apc9, stronger effect = lower value 1.05 | S. cerevisiae deletion strains, locus YLR113W, strain HOG1, stronger effect = lower value 1.05 | S. cerevisiae deletion strains, locus YLR268W, strain sec22, stronger effect = lower value 0.93 | S. cerevisiae deletion strains, locus YLR330W, strain CHS5, stronger effect = lower value 0.957 | S. cerevisiae deletion strains, locus YLR342W, strain FKS1 (second series), stronger effect = lower value 0.918 | S. cerevisiae deletion strains, locus YLR371W, strain rom2, stronger effect = lower value 1.02 | S. cerevisiae deletion strains, locus YLR418C, strain cdc73, stronger effect = lower value 0.902 | S. cerevisiae deletion strains, locus YML016C, strain PPZ1, stronger effect = lower value 0.999 | S. cerevisiae deletion strains, locus YML032C, strain rad52, stronger effect = lower value 0.906 | S. cerevisiae deletion strains, locus YML124C, strain tub3, stronger effect = lower value 1.03 | S. cerevisiae deletion strains, locus YMR078C, strain ctf18, stronger effect = lower value 0.974 | S. cerevisiae deletion strains, locus YMR223W, strain ubp8, stronger effect = lower value 1.06 | S. cerevisiae deletion strains, locus YMR307W, strain GAS1, stronger effect = lower value 0.874 | S. cerevisiae deletion strains, locus YNL067W, strain RPL9B, stronger effect = lower value 0.932 | S. cerevisiae deletion strains, locus YNL183C, strain NPR1, stronger effect = lower value 0.967 | S. cerevisiae deletion strains, locus YNL233W, strain BNI4, stronger effect = lower value 0.946 | S. cerevisiae deletion strains, locus YNL250W, strain rad50, stronger effect = lower value 0.962 | S. cerevisiae deletion strains, locus YNL271C, strain bni1, stronger effect = lower value 1.01 | S. cerevisiae deletion strains, locus YNL298W, strain CLA4, stronger effect = lower value 0.999 | S. cerevisiae deletion strains, locus YNL307C, strain MCK1, stronger effect = lower value 1 | S. cerevisiae deletion strains, locus YNL322C, strain KRE1, stronger effect = lower value 0.987 | S. cerevisiae deletion strains, locus YNR052C, strain pop2, stronger effect = lower value 0.949 | S. cerevisiae deletion strains, locus YOL012C, strain htz1 0.675 | S. cerevisiae deletion strains, locus YOL147C, strain pex11, stronger effect = lower value 1.05 | S. cerevisiae deletion strains, locus YOR061W, strain CKA2, stronger effect = lower value 0.995 | S. cerevisiae deletion strains, locus YOR069W, strain VPS5, stronger effect = lower value 0.951 | S. cerevisiae deletion strains, locus YOR136W, strain idh2, stronger effect = lower value 1 | S. cerevisiae deletion strains, locus YOR144C, strain elg1, stronger effect = lower value 1.06 | S. cerevisiae deletion strains, locus YOR184W, strain ser1, stronger effect = lower value 0.984 | S. cerevisiae deletion strains, locus YOR231W, strain MKK1, stronger effect = lower value 1.07 | S. cerevisiae deletion strains, locus YOR316C, strain cot1, stronger effect = lower value 1.06 | S. cerevisiae deletion strains, locus YPL241C, strain CIN2, stronger effect = lower value 0.982 | S. cerevisiae deletion strains, locus YPL256C, strain CLN2, stronger effect = lower value 1.09 | S. cerevisiae deletion strains, locus YPR119W, strain clb2, stronger effect = lower value 1.05 | S. cerevisiae deletion strains, locus YPR141C, strain kar3, stronger effect = lower value 1.02 | S. cerevisiae deletion strains, locus YPR163C, strain tif3, stronger effect = lower value 0.982 | S. cerevisiae deletion strains, locus YPR167C, strain met16, stronger effect = lower value 1.06 | S. cerevisiae deletion strains, strain wtn01, stronger effect = lower value 0.997
0.573 (active) and 1.05 (inactive): S. cerevisiae deletion strains, locus YJL095W, strain BCK1, stronger effect = lower value

Source: PubChem BioAssay AID1159580 (chemical genetic matrix, 2015)
